# Test results as given in PubChem BioAssay (NCI).
# Compounds without any hit were thinned out: in the full panel of roughly 83,000, 20% have a hit.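 Each cell line was grown in a 96-well plate and treated with one concentration of compound for 48 hours. Values below 10 were considered active.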 A number with no mark means an inactive call. Activity calls are given as the source filed them.
# System: CAKI-1 renal
# Experiment: NCI-60 one-dose screen, 48 h (100 = growth as untreated, 0 = no growth, -100 = all killed)
# Conditions: 10 µM
# Protocol: Growth inhibition of the CAKI-1 human tumor cell line is measured as a screen for anti-cancer activity. Cells are grown in 96 well plates and exposed to the test compound for 48 hours. Compounds are tested at a single concentration, which is 10^-5 M for most compounds. The reported endpoint is percent growth (GI% or GIPRCNT), where numbers from 0 - 100% represent growth inhibition, and numbers from -100% - 0 represent cell death. For example, a value of 40 represents 60% growth inhibition. A value of 0 means no net growth occurred over the course of the experiment. A value of -40 indicates 40% of cells at the beginning of the experiment died by the end of the experiment. A value of -100 means all cells are dead at the end of the experiment.
# NCI-60 Human Tumor Cell Lines Screen was performed using the standard one-dose NCI protocol, which is described in more detail at https://dtp.cancer.gov/discovery_development/nci-60/default.htm.
# Compounds with GIPRCNT values below 10 were considered active. Activity score was based on GIPRCNT using the following formula: […]
# Score is 0 for GIPRCNT values of 100 or above, 50 for GIPRCNT values of 0, and 100 for GIPRCNT values of -100.
row,SMILES,growth
1,COc1cc2cc(C(=O)N3C[C@@H](CCl)c4c3cc(OC(=O)N3CCN(C)[C@@H]5CSSC[C@@H]53)c3ccccc43)[nH]c2c(OC)c1OC,-0.707% (active)
2,C#CCCCN(CCNc1ccnc2cc(Cl)ccc12)C(=O)CCC(=O)O[C@@H]1O[C@@H]2OC3(C)CC[C@H]4[C@H](C)CC[C@@H]([C@H]1C)[C@@]24OO3,41.4%
3,COc1cc2cc(C(=O)N3C[C@@H](CCl)c4c3cc(OC(=O)N3CCN(C)[C@@H]5CSSC[C@H]53)c3ccccc43)[nH]c2c(OC)c1OC,-9.91% (active)
4,COc1cc(OC)c(S(=O)(=O)N(CCCl)CCCl)cc1C(=O)/C=C/c1cc(OC)c(OC)c(OC)c1,-5.59% (active)
5,COc1cc(OC)c(S(=O)(=O)N(CCCl)CCCl)cc1C(=O)/C=C/c1ccc(C)cc1,65.3%
6,CN(C)CCc1cn(C2CCC2)c2cccc(O)c12,42.3%
7,COC(=O)C[C@](O)(CCC(C)C)C(=O)O[C@@H]1C(OC)=C[C@]23CCCN2CCc2cc4c(cc2[C@H]13)OCO4,-13.1% (active)
8,O=C(/C=C/c1ccc(F)cc1)c1nc2ccccc2n1Cc1ccc(Br)cc1,-23% (active)
9,COC(=O)C[C@](O)(CCCC(C)C)C(=O)O[C@H]1C(OC)=C[C@@]23CCCN2CCc2cc4c(cc2[C@@H]13)OCO4,-3.49% (active)
10,O=C(/C=C/c1ccco1)c1nc2ccccc2n1Cc1ccc(Br)cc1,47.5%
11,O=C(/C=C/c1ccc(Br)cc1)c1nc2ccccc2n1Cc1ccc(Br)cc1,16%
12,O=C(/C=C/c1ccc(Cl)cc1)c1nc2ccccc2n1Cc1ccc(F)cc1,41.8%
13,CC12CCC3(CCC(=O)NCCCNc4ccnc5cc(Cl)ccc45)[C@@](C)(OO[C@]3(C)O1)O2,-25% (active)
14,CC(=O)Oc1ccccc1C(=O)NC([Se])=NC1CCCCC1,-75.4% (active)
15,O=C(/C=C/c1cccc(Br)c1)c1nc2ccccc2n1Cc1ccc(F)cc1,54.4%
16,O=C(/C=C/c1ccccc1Cl)c1nc2ccccc2n1Cc1ccc(F)cc1,-40.5% (active)
17,COc1cc(OC)c(/C=C/C(=O)c2nc3ccccc3n2Cc2ccc(F)cc2)c(OC)c1,56.2%
18,CC12OOC(C)(OO1)C2CCC(=O)NCCNc1ccnc2cc(Cl)ccc12 (stereo not given),78.2%
19,COc1ccc2cc([C@H](C)C(=O)[Se]CCC#N)ccc2c1,-94% (active)
20,COc1ccc(OC)c(/C=C/C(=O)c2nc3ccccc3n2Cc2ccc(F)cc2)c1,32.2%

row,SMILES,growth
1,C[C@H]1[C@H](OC(=O)CCC(=O)N(CCCc2cn(-c3ccc(CN4CCOCC4)cc3)nn2)CCNc2ccnc3cc(Cl)ccc23)O[C@@H]2OC3(C)CC[C@H]4[C@H](C)CC[C@@H]1[C@@]24OO3,21.4%
2,O=C(/C=C/c1ccccc1)c1nc2ccccc2n1Cc1ccc(Br)cc1,-19.2% (active)
3,COC(=O)CCn1c(-c2ccc(-n3cc(-c4ccc(O[C@H]5O[C@@H]6OC7(C)CC[C@H]8[C@H](C)CC[C@@H]([C@H]5C)[C@@]68OO7)cc4)nn3)cc2)nc2ccccc21,13.7%
4,COc1ccc(/C=C/C(=O)c2nc3ccccc3n2Cc2ccc(Br)cc2)cc1,68%
5,CCOP(=O)(CC(F)(F)C(F)(F)F)OCC,2.63% (active)
6,COC(=O)C[C@](O)(CCC(C)C)C(=O)O[C@H]1C(OC)=C[C@@]23CCCN2CCc2cc4c(cc2[C@@H]13)OCO4,-28.4% (active)
7,CC[C@]12C=CCN3CC[C@@]4(c5ccc(OC)cc5N(C)[C@H]4[C@@](O)(C(=O)OC)[C@@H]1OC(=O)CCCC[P+](c1ccc(OC)cc1)(c1ccc(OC)cc1)c1ccc(OC)cc1)[C@@H]32,-78.5% (active)
8,CCOC(=O)C1=C(Nc2ccccc2)C(=O)OC12C(=O)Nc1ccccc12 (stereo not given),82.6%
9,C[C@H]1[C@@H](Oc2ccc(-c3cn(-c4ccnc5cc(Cl)ccc45)nn3)cc2)O[C@@H]2OC3(C)CC[C@H]4[C@H](C)CC[C@@H]1[C@@]24OO3,25.6%
10,O=C(NC([Se])=NC1CCCCC1)c1ccc2c(c1)OCO2,39.6%
11,O=C(/C=C/c1ccc(Cl)cc1Cl)c1nc2ccccc2n1Cc1ccc(F)cc1,53.3%
12,O=C(NCCCCC(c1ccc(F)cc1)c1ccc(F)cc1)Nc1ccc([N+](=O)[O-])c(C(F)(F)F)c1,-3.31% (active)
13,CCC[Se]C(=O)c1ccc(C(=O)[Se]CCC)s1,-78.1% (active)
14,C=CC[Se]C(=O)c1cncc(C(=O)[Se]CC=C)c1,-8.92% (active)
15,Cc1ccc2[nH]c(=S)n(-c3ccc(F)cc3)c(=O)c2c1,97.3%
16,CC(=C\C(=O)Oc1ccc2c3c1OC1C(O)CCC4(O)C(C2)N(CC2CCC2)CCC314)/C=C1\CCCc2ccccc21 (stereo not given),41.7%
17,CC1=C(CCC=NNC(N)=O)C2=C(C)C3(CC3)[C@@](C)(O)C(=O)C2=C1,-59.8% (active)
18,CC[C@@]12CC(C(=O)OC)=C3Nc4cc5c(cc4[C@@]34CCN(C[C@H]3O[C@H]31)[C@@H]24)[C@@H]1[C@H](O5)[C@@H](O)[C@@]2(CC)CC(C(=O)OC)=C3Nc4cc(OC)ccc4[C@@]34CCN1[C@@H]24,12.9%
19,C#CC[Se]C(=O)c1ccc2n[se]nc2c1,71.3%
20,C[C@H]1[C@@H](CC(=O)N[C@@H](Cc2coc3ccccc23)B(O)O)O[C@@H]2OC3(C)CC[C@H]4[C@H](C)CC[C@@H]1[C@@]24OO3,25.2%
